Holding throughout (experiment): DAPPL (digital affinity profiling via proximity ligation, sequencing); 10 mM Tris-HCl pH 7.5, 50 mM NaCl, 1 mM DTT, 4% glycerol, room temperature, 30 min; GST-TFs on glutathione beads, 16-mer random dsDNA library, 0.1% formaldehyde crosslink after washing; high values mean tight binding
Conditions in all cases: protein: recombinant; tags: N-terminal GST; dsDNA, one strand shown

One assay concerns the target T1, ELK1 (Homo sapiens, UniProt P19419 1-428).
T1 sequence: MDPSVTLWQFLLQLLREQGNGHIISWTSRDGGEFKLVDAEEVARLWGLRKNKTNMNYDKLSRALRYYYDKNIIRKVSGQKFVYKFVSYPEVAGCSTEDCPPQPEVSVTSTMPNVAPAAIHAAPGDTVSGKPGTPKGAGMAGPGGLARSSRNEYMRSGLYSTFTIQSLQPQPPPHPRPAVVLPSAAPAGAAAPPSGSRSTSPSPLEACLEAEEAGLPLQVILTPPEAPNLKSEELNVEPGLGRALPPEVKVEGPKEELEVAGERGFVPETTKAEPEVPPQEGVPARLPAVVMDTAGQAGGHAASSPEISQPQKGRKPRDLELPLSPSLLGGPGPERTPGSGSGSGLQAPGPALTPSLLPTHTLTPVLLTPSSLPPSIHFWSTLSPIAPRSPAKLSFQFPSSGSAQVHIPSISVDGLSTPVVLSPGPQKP
In outline: (§1)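 Binding signal is each hexamer's read frequency for a factor divided by its frequency in the tag-only sample. The factors were GST-fused human transcription factors from yeast, captured on glutathione beads, DNA-barcoded and pooled with that sample. Pools were incubated with 200 nmole of a random double-stranded 16-mer DNA library in Tris/NaCl/DTT/glycerol buffer at room temperature for 30 min, then washed, crosslinked with 0.1% formaldehyde, proximity-ligated with BsaI/T4 ligase (1 h, 37 °C), PCR-amplified and sequenced on an Illumina NextSeq500.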

For another assay, the target named is T2, ERG (Homo sapiens, UniProt P11308 1-479).
T2 sequence: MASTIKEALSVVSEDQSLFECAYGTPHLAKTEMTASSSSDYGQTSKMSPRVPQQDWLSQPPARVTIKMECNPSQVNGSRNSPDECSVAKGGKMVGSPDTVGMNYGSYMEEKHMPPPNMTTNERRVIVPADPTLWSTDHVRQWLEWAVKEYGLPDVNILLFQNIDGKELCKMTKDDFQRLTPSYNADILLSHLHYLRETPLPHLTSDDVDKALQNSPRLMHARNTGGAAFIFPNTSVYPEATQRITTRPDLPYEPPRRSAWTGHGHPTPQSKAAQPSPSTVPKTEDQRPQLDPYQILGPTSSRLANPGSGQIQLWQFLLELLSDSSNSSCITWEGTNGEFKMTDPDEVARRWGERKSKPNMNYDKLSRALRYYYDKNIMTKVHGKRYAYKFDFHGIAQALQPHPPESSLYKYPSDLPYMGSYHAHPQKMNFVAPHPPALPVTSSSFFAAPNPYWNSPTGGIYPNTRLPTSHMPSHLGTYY
The procedure, abridged: as §1

In the next assay the target is ELF1 (Homo sapiens, UniProt P32519 1-619). In outline:
as §1

In the next assay the target is T3, EHF (Homo sapiens, UniProt Q9NZC4 1-300).
T3 sequence: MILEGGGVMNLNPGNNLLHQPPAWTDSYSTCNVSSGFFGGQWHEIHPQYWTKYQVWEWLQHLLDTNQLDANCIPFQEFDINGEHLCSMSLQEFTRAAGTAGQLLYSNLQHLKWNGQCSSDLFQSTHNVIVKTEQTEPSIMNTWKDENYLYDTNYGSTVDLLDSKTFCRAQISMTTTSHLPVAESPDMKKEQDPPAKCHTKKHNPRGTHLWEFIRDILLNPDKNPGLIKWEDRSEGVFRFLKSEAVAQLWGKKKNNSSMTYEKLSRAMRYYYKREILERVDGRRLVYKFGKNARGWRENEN
The procedure, abridged:
as §1

In the next assay the target is SPI1 (Homo sapiens, UniProt P17947 1-270). In outline:
as §1

The target of a further assay is SPIB (Homo sapiens, UniProt Q01892 1-262). In outline:
as §1

The target of the next assay is T4, SPIC (Homo sapiens, UniProt Q8N5J4 1-248).
T4 sequence: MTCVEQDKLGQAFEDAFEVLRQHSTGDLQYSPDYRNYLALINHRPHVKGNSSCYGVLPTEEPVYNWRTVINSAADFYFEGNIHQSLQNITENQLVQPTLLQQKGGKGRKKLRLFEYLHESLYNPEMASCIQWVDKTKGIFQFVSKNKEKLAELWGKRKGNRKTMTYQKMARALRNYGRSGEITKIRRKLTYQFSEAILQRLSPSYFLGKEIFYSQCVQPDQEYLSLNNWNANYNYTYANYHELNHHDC
In outline: as §1

The next assay concerns the target ELF4 (Homo sapiens, UniProt Q99607 1-663). In outline: as §1
A further assay addresses T5, ELK4 (Homo sapiens, UniProt P28324-2 1-405).
T5 sequence: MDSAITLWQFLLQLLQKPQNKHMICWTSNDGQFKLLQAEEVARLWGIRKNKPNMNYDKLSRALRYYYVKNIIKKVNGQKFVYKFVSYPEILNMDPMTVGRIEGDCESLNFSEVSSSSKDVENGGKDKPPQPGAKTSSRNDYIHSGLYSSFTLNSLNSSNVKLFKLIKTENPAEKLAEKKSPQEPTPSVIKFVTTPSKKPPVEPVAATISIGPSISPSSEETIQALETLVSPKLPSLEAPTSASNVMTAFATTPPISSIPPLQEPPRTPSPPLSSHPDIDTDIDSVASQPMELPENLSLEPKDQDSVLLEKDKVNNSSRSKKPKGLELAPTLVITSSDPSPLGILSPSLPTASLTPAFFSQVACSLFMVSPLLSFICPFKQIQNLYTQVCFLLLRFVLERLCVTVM
In outline: as §1

Another assay has as its target ETV1 (Homo sapiens, UniProt P50549 1-477). The procedure, abridged: as §1
The target of a further assay is T6, ERF (Homo sapiens, UniProt P50548 1-548).
T6 sequence: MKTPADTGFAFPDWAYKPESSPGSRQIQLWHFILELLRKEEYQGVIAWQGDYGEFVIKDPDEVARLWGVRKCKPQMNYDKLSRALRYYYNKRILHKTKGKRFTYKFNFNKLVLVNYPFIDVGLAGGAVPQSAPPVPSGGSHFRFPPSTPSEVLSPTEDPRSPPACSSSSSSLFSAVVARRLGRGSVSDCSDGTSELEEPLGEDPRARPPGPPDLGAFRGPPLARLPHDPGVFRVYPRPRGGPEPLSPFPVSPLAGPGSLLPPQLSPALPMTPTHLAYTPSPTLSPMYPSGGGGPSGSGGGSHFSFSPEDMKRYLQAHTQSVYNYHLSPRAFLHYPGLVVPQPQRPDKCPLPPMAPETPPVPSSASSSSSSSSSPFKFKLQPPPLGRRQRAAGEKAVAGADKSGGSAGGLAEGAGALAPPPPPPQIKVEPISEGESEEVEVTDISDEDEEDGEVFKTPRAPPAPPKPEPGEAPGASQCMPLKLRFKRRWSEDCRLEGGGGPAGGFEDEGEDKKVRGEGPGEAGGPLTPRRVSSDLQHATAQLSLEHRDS
In outline: as §1

The target of the next assay is T7, ETV3L (Homo sapiens, UniProt Q6ZN32 1-361).
T7 sequence: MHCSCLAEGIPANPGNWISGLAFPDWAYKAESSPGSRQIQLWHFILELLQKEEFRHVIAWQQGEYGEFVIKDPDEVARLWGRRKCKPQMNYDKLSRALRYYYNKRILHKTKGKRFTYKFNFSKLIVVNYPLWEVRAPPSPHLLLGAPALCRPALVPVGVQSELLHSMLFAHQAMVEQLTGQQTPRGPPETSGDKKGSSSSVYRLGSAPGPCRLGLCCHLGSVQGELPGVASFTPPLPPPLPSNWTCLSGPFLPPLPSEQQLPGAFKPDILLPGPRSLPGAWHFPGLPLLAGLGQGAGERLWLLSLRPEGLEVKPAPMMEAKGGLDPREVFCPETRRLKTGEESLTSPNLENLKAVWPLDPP
In outline:
as §1

For another assay, the target named is T8, ETS2 (Homo sapiens, UniProt P15036 1-469).
T8 sequence: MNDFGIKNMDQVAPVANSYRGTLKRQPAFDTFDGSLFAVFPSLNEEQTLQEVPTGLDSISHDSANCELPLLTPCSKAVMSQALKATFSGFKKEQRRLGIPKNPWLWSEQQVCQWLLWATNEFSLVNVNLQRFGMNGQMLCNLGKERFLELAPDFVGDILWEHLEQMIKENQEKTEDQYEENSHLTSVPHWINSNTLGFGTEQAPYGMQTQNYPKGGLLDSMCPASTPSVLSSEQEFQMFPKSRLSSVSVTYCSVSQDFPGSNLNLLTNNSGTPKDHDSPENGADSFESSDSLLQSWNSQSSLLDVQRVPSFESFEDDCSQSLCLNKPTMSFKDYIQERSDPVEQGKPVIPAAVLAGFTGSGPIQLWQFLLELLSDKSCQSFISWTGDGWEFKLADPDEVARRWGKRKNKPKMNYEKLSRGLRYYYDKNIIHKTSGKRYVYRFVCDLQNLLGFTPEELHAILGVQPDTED
In outline:
as §1

The target in a further assay is ETV6 (Homo sapiens, UniProt P41212 1-452). The procedure, abridged: as §1
For a further assay, the target named is T9, ELF3 (Homo sapiens, UniProt P78545 1-371).
T9 sequence: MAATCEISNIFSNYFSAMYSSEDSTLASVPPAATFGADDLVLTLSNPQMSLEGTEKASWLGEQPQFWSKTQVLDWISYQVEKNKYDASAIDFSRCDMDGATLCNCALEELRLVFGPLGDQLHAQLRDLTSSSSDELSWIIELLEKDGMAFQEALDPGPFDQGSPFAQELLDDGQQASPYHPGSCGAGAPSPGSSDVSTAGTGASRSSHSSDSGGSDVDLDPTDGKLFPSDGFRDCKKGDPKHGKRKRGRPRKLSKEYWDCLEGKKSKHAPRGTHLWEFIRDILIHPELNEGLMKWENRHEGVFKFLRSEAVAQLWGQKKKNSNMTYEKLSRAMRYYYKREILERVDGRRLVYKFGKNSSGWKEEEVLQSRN
The procedure, abridged: as §1

In the next assay the target is T10, SPDEF (Homo sapiens, UniProt O95238 1-335).
T10 sequence: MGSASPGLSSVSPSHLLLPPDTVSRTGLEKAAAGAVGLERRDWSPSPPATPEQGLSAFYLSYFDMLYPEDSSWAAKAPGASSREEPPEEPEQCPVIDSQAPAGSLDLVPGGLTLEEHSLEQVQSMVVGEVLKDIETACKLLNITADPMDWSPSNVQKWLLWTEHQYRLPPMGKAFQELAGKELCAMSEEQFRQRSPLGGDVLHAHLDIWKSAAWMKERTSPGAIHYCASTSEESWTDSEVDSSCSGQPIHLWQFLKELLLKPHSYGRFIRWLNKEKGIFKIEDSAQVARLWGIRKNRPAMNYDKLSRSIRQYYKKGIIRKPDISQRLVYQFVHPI
In outline: as §1

The next assay addresses T11, ETV7 (Homo sapiens, UniProt Q9Y603 1-341).
T11 sequence: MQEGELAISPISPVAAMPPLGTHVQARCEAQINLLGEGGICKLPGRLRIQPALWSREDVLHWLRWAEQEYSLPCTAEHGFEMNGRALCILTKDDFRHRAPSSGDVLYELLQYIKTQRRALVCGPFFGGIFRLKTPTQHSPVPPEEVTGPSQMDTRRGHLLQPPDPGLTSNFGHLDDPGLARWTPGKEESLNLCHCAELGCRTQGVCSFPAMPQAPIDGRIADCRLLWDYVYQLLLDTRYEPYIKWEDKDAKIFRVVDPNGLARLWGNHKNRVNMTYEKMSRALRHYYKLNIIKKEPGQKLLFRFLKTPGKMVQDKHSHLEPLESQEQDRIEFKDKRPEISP
The procedure, abridged:
as §1

The target of another assay is T12, ETV3 (Homo sapiens, UniProt P41162-2 1-143).
T12 sequence: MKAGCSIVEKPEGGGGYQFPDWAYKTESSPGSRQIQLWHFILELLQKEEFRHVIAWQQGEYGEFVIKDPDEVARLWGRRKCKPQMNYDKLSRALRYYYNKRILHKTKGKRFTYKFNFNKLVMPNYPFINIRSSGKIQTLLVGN
In outline:
as §1

Sequence of ELF1 (P32519 whole entry): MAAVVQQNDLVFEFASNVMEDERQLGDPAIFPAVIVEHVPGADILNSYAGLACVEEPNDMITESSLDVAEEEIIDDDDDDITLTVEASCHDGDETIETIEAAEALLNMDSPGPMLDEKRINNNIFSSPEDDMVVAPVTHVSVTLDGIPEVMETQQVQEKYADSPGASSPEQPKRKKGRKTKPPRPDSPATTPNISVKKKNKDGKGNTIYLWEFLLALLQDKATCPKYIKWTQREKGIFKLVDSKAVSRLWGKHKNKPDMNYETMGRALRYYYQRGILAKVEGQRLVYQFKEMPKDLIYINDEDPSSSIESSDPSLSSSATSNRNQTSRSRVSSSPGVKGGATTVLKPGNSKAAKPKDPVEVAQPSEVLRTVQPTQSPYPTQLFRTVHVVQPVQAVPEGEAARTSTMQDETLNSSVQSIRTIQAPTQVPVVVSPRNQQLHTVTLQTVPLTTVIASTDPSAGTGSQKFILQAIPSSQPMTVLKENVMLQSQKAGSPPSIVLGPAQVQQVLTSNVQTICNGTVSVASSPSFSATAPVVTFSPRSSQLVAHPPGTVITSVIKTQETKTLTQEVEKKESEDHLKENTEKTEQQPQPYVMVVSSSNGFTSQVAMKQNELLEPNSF
Sequence of SPIB (Q01892 whole entry): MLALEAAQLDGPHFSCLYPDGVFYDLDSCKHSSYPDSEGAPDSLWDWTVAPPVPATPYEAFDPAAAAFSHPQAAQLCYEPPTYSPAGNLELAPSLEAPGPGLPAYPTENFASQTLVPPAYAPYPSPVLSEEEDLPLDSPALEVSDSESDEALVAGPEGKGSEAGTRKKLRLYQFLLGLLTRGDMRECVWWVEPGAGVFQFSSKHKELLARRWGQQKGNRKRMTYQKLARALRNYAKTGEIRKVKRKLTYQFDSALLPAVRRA
Sequence of ELF4 (Q99607 whole entry): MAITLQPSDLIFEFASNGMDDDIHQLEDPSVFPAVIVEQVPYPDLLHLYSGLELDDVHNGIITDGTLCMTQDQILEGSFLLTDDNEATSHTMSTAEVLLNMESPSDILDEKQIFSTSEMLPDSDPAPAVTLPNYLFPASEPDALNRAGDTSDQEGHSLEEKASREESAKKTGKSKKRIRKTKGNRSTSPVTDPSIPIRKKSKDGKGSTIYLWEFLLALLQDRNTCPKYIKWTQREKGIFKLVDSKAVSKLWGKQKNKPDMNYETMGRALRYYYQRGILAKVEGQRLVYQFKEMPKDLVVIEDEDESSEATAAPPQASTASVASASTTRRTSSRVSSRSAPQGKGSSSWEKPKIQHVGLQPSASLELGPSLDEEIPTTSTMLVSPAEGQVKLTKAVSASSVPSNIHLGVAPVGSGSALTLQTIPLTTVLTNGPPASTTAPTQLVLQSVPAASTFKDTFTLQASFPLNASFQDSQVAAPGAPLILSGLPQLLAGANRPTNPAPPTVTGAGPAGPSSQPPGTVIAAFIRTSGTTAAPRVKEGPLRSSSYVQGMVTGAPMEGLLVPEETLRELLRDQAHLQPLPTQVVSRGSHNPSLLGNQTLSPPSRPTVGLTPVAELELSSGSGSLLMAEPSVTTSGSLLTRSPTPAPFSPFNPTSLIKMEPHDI
Sequence of ETV1 (P50549 whole entry): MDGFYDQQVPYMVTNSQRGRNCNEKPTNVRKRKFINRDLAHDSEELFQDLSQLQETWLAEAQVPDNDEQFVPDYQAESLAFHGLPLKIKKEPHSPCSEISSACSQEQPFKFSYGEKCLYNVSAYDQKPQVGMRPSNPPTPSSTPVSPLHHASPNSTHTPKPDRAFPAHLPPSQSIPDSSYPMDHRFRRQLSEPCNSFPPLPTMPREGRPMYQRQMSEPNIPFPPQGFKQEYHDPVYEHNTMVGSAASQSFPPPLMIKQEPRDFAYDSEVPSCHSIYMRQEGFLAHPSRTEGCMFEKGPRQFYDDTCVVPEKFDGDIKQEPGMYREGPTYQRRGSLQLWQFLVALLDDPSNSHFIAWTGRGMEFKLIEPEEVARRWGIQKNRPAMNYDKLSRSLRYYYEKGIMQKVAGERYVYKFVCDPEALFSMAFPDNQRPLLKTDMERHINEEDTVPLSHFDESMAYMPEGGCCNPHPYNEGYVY
Sequence of ETV6 (P41212 whole entry): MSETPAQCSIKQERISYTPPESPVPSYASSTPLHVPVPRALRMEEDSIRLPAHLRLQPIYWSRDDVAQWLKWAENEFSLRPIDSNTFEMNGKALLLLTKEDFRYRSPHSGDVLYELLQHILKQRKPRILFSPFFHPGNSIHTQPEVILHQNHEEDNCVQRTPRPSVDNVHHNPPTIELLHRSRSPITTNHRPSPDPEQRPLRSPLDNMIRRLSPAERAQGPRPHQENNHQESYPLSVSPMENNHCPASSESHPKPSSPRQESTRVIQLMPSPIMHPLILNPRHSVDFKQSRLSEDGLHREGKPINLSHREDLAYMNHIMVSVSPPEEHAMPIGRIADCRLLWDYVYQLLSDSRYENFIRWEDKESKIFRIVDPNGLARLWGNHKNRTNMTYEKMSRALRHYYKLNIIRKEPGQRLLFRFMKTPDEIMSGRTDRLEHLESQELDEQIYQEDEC

With TGGTTG, the binding signal is 1.02 fold enrichment (6-mer frequency, TF over GST control) with ELK1; 1.01 fold enrichment (6-mer frequency, TF over GST control) in the assay with ERG; 1.02 fold enrichment (6-mer frequency, TF over GST control) with ELF1; 1.02 fold enrichment (6-mer frequency, TF over GST control) with EHF; 1.06 fold enrichment (6-mer frequency, TF over GST control) in the assay with SPI1; 1.08 fold enrichment (6-mer frequency, TF over GST control) in the assay with SPIB. Moreover, the binding signal with SPIC was 1.08 fold enrichment (6-mer frequency, TF over GST control); with ELF4 it was 1.03 fold enrichment (6-mer frequency, TF over GST control); with ELK4, 1.09 fold enrichment (6-mer frequency, TF over GST control); with ETV1 it was 1.05 fold enrichment (6-mer frequency, TF over GST control); with ERF, 1.1 fold enrichment (6-mer frequency, TF over GST control); with ETV3L, 1.03 fold enrichment (6-mer frequency, TF over GST control). The binding signal was 1.08 fold enrichment (6-mer frequency, TF over GST control) with ETS2 and 1 fold enrichment (6-mer frequency, TF over GST control) with ETV6.
Take TTGGAT: the binding signal with ELF1 is 1.01 fold enrichment (6-mer frequency, TF over GST control); with SPIB it was 1.07 fold enrichment (6-mer frequency, TF over GST control); with ELK4 it was 1.04 fold enrichment (6-mer frequency, TF over GST control); with ELF3, 1.04 fold enrichment (6-mer frequency, TF over GST control); with SPDEF, 1.13 fold enrichment (6-mer frequency, TF over GST control); in the assay with ETV7 it was 1.01 fold enrichment (6-mer frequency, TF over GST control).
On to ATTCGG, for which the binding signal with SPIC was 1.04 fold enrichment (6-mer frequency, TF over GST control); with ETV3, 1.02 fold enrichment (6-mer frequency, TF over GST control).

The values are drawn from paper PMC7862700, “An all-to-all approach to the identification of sequence-specific readers for epigenetic DNA modifications on cytosine”.
